Calls of active or inactive are those of the source. How the source made its calls: active means hit-call score of the fitted dose curve at least 0.9, where 1 is the maximum; inactive means score below 0.9.
Target: Nuclear respiratory factor 1 (Homo sapiens) (UniProt Q16656)
Experiment: ATG_NRF1_CIS: Attagene CIS-FACTORIAL HepG2 Assay for human Nuclear Respiratory Factor 1 (NRF1) Orphan Gene (AID 2282987)
Conditions: HepG2 NRF1 cis-element reporter, Attagene multiplex; actives raise or lower the signal
Procedure: ATG_CIS is a cell-based, multiplexed-readout assay that uses HepG2, a human liver cell line, with measurements taken at 24 hours after chemical dosing in a 24-well plate.ATG_NRF1_CIS is one of 52 assay component(s) measured or calculated from the ATG_CIS assay. It is designed to make measurements of mRNA induction, a form of inducible reporter, as detected with fluorescence intensity signals by Reverse transcription polymerase chain reaction (RT-PCR) and Capillary electrophoresis technology.Data from the assay component ATG_NRF1_CIS was analyzed into 1 assay endpoint. This assay endpoint, ATG_NRF1_CIS, was analyzed with bidirectional fitting relative to DMSO as the negative control and baseline of activity. Using a type of inducible reporter, measures of mRNA for gain or loss-of-signal activity can be used to understand the reporter gene at the transcription factor-level as they relate to the gene NRF1. Furthermore, this assay endpoint can be referred to as a primary readout, because this assay has produced multiple assay endpoints where this one serves a reporter gene function. To generalize the intended target to other relatable targets, this assay endpoint is annotated to the dna binding intended target family, where the subfamily is nuclear respiratory factors.
Human liver HepG2 cells are transiently transfected with multiple reporter transcription units (MRTUs) in 6-well plates using FuGene 6 reagent (Roche; 3 ml FuGene/1 mg DNA). The MRTU constructs are regulated by a cis-regulating element (promoter). […] A major difference between the CIS and TRANS system is that in CIS activities of endogenous TFs are measured, whereas the TRANS assay evaluates changes in activities of exogenous, chimeric NR-Gal4 proteins. […] At the end of 24 hour incubation, total RNA was isolated using TriZol reagent (Invitrogen). The isolated RNA is then reverse-transcribed using oligo(dT) primer and Mo-MLV reverse transcriptase (Invitrogen) with DNAse I (Ambion) treatment for 30 min. The one-tenth of the produced cDNA was amplified by PCR using Taq DNA polymerase (Invitrogen) and two reporter sequence-specific primers. The PCR products were fluorescently labeled by primer extension with 6-arboxyfluorescein (6-FAM) 5'-labeled reporter sequence-specific primer (2 min at 95 C, 20 s at 68 C and 10 min at 72 C) and these products were digested with 5U of HpaI (New England Biolabs) for 2h at 37 C. The fragments were purified using Qiaquick PCR columns (Qiagen), analyzed on an ABI 3130xL genetic analyzer (Applied Biosystems) with peak positions identified by using a set of X-rhodamine (ROX)-labeled MapMarker1000 molecular weight standards (BioVentures). The raw capillary electrophoresis data was processed using Attagraph software (Attagene).

Nuclear respiratory factor 1 (Homo sapiens), sequence (Q16656 whole entry, looked up): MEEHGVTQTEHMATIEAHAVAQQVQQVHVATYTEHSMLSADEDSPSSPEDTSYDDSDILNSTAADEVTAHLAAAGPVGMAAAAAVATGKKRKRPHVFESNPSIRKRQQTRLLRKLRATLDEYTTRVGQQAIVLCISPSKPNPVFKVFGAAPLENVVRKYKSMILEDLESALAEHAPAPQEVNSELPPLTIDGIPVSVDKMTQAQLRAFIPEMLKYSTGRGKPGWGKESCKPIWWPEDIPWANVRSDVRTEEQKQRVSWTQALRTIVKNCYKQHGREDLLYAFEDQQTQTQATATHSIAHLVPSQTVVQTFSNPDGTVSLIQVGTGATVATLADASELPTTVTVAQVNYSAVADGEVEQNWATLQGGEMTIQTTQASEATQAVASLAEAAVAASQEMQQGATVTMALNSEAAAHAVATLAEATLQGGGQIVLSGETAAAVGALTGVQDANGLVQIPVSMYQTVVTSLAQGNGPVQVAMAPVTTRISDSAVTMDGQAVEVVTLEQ

| SMILES | outcome |
| --- | --- |
| COC[C@H](C)N(C(=O)CCl)c1c(C)csc1C | inactive |
| O=CC=O | inactive |
| ClCc1ccccn1 | inactive |
| Cc1cc(Cl)ccc1O[C@H](C)C(=O)O | inactive |
| CCCCCCCCC(=O)NCc1ccc(O)c(OC)c1 | inactive |
| ClC(Cl)=C(Cl)C(Cl)=C(Cl)Cl | inactive |
| Cc1cc(=O)[nH]o1 | inactive |
| Nc1cccc2ccccc12 | inactive |
| Oc1cccc2cccnc12 | inactive |
| Cl/C=C/Cl | inactive |
| CN(CCCC(=O)c1cccnc1)N=O | inactive |
| Nc1ccc(N=Nc2ccc(-c3ccc(N=Nc4c(S(=O)(=O)O)cc5cc(S(=O)(=O)O)c(N=Nc6ccccc6)c(O)c5c4N)cc3)cc2)c(N)c1 | inactive |
| ClCc1cccnc1 | inactive |
| CC1(C)CCC(Cc2ccc(Cl)cc2)C1(O)Cn1cncn1 (stereo not given) | inactive |
| CCOP(=S)(OCC)Oc1nc(Cl)c(Cl)cc1Cl | inactive |
| c1ccc(N=NNc2ccccc2)cc1 | inactive |
| CN(C)N=O | inactive |
| CC(C)(C)c1cc(O)ccc1O | inactive |
| COc1cc(-c2ccc(N)c(OC)c2)ccc1N | inactive |
| CC(C)c1cccc(C(C)C)c1O | inactive |

| SMILES | outcome |
| --- | --- |
| Nc1cccc(Cl)c1 | inactive |
| CCCCC(CC)CO[N+](=O)[O-] (stereo not given) | inactive |
| CC(=[OH+])/C=C(/C)[O-].CC(=[OH+])/C=C(/C)[O-].CC(=[OH+])/C=C(/C)[O-].[Al] | inactive |
| Cl/C=C\C[N+]12CN3CN(CN(C3)C1)C2 | inactive |
| O=C(Nc1ccc2[nH]ccc2c1)c1cc2cc(F)ccc2n1Cc1cccc(F)c1 | inactive |
| CC(C)CCCCCCOC(=O)c1ccccc1C(=O)OCCCCCCC(C)C | inactive |
| O=C1C2(Cl)C3(Cl)C4(Cl)C(Cl)(Cl)C5(Cl)C3(Cl)C1(Cl)C5(Cl)C24Cl (stereo not given) | inactive |
| CC(C)(C)CC(C)(C)c1ccc(O)cc1 | inactive |
| CCOP(OCC)OCC | inactive |
| O=C1C(Cl)=C(Cl)C(=O)c2ccccc21 | inactive |
| C[C@@H](Oc1ccc(Cl)cc1Cl)C(=O)O | inactive |
| CCC(C)(C)c1ccc(O)c(C(C)(C)CC)c1 | inactive |
| CC(C)OC(=O)Nc1ccccc1 | inactive |
| O=C(O)C(F)(F)C(F)(F)C(F)(F)C(F)(F)C(F)(F)C(F)(F)F | inactive |
| COC(=O)Cc1ccccc1 | inactive |
| CCCCCCCCc1ccc(O)cc1 | inactive |
| COP(=S)(OC)Oc1c(Cl)cc(C)cc1Cl | inactive |
| O=C(O)Cc1ccccc1 | inactive |
| CNC(=O)O/N=C/C(C)(C)S(C)=O (stereo not given) | inactive |
| CC(C)c1ccc(CO)cc1 | inactive |

From PubChem BioAssay (EPA / NIEHS)
